Compound activity deposited in PubChem BioAssay by Broad Institute.
This is a sample that favours compounds with a hit; in the whole collection about 2.1% have one here.
GSIS activator: primary screen for activators of insulin secretion dependent on glucose, INS-1E cells, GLuc reporter luminescence | INS-1E GLuc reporter insulin secretion, 2-3 h | activation, % at 16.6 µM | hit rate 0.61% among 370,000 | AID 743287;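 active = lowest replicate activation of at least 40%, so every replicate reaches that level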;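 also: 0% = median of neutral control wells and 100% = median of IBMX positive control wells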
HIV Env fusion: HIV envelope-mediated fusion inhibition; HeLa-JRFL Env/CEM21 cell fusion, luciferase; inhibition, % at 12.3 µM; hit rate 1.1% among 360,000; AID 651610;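 active = mean replicate inhibition score of at least 50 and every replicate individually at or above 50; inconclusive = only one of the two criteria met; inactive = mean below 50 and not all replicates reaching 50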;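 also: 0% = plate neutral controls and 100% = maraviroc near 300 nM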
MLL AF4-AF9 inh: blocks AF4 peptide binding to human AF9. P42568. AlphaScreen, biotin-AF4 peptide binding to FLAG-AF9. inhibition, % at 10 µM. hit rate 0.47% among 350,000. AID 651704;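 active = every replicate reaching a set inhibition limit, whatever the replicate mean, cut at about 25% in these data; inconclusive = mean inhibition reaches that limit but some replicates miss it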;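 also: 0% = plate neutral control median and 100% = total signal loss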
NSD2 HMT inh: blocks human histone methyltransferase NSD2 | NSD2 peptide methylation, AlphaScreen, 120 min | inhibition, % at 12.5 µM | O96028 | hit rate 0.54% among 310,000 | AID 743445; in the data active = inhibition above about 50%
Target sequence (O96028 whole entry, looked up): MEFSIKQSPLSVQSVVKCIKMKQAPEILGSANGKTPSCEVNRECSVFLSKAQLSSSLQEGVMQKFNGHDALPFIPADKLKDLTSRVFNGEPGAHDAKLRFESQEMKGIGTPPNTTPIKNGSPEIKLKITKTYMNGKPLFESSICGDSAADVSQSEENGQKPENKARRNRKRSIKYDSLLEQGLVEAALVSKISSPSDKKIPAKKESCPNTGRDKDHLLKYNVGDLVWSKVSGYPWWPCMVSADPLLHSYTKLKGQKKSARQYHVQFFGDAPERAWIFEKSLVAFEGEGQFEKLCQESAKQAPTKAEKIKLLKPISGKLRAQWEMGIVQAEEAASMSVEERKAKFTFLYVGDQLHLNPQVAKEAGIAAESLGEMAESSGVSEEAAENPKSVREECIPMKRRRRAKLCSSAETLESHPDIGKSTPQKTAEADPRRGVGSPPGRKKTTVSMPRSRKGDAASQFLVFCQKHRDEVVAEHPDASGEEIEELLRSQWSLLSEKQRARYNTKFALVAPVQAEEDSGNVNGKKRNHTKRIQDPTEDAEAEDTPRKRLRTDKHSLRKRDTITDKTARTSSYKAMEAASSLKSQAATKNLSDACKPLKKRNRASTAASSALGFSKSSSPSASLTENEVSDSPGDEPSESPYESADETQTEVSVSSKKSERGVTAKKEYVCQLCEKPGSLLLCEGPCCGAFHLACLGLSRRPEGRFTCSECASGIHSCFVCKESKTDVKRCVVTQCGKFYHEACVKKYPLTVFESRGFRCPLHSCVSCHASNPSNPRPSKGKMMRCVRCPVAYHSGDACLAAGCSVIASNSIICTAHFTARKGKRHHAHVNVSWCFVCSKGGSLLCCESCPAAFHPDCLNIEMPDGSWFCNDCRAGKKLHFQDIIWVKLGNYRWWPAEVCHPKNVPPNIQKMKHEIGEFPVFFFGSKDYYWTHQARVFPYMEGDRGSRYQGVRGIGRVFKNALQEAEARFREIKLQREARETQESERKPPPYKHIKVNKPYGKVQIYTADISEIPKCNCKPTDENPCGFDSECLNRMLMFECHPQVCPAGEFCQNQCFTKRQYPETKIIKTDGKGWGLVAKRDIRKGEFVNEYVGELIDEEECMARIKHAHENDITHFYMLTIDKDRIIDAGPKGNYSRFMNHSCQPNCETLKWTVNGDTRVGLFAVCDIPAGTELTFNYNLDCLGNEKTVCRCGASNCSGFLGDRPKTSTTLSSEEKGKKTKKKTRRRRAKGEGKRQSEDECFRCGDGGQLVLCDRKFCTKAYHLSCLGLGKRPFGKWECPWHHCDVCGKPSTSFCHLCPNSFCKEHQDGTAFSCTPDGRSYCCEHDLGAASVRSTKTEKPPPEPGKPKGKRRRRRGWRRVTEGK
PGC1a acetyl inh: modulators of PGC1a acetylation; U2OS PGC1a acetylation, AlphaScreen anti-acetyl-lysine; with virally co-expressed GCN5 acetyltransferase; inhibition, % at 15.6 µM; hit rate 0.17% among 350,000; AID 651687;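 active = every replicate shows inhibition of at least 40%; inconclusive = mean inhibition at least 40% but some replicate below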;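 also: 0% = neutral control wells and 100% = positive control wells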
C2C12 COX5a inh: C2C12 myotube COX5a expression inhibition; shares compounds with PGC1a acetyl inh; C2C12 myotubes PGC-1a adenovirus, COX5a qPCR; maximal activity, %; 45 tested, under 10 active; AID 743461;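 active = fitted dose curve reaching 40% activity at or below the highest valid dose tested; inconclusive = flat fit between 30% and 70%, or an unusable fit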
AID743468: change in PGC-1a target gene PDK4 expression, dose response, C2C12 myotubes, RT-qPCR, cherry-pick. PDK4 expression increase, % at 19.5 µM. 45 tested, under 10 active. PGC-1a adenovirus, PDK4 mRNA qPCR. AID 743468. shares compounds with PGC1a acetyl inh;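 active = fitted curve reaching a 40% PDK4 expression rise at or below the top valid tested dose; inconclusive = no clear call, values can overlap the other calls; inactive = the rest, including shifts the wrong way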
The depositor's hits bear a star; ? = inconclusive; nt = no result given; ! = not confirmed by another sample; [ ] = another dose, or the depositor's remark.

SMILES	GSIS activator	HIV Env fusion	MLL AF4-AF9 inh	NSD2 HMT inh	PGC1a acetyl inh	C2C12 COX5a inh	AID743468
C#CCN(C[C@@H]1[C@@H](OC(=O)NCCCCCC)[C@@H](OC(=O)NCCCCCC)Cn2c(=O)ccc(=O)n21)S(=O)(=O)c1ccc(C)cc1	-10	-3	-3	nt	92*	-39	88*
COc1ccc(C(=O)Nc2cccc(NC(=O)c3ccc(OC)c(OC)c3)n2)cc1OC	3	16	4	-1	61*	-32	44*
Clc1cc(Cl)c(OCCCCn2cncn2)c(Cl)c1	-1	-4	-2	-2	11	nt	nt
CC1Cc2cc(-c3csc(NC(=O)Cc4cccs4)n3)ccc2N1S(C)(=O)=O (centres undefined)	-35	75*	nt	-2	-39	nt	nt
Cc1ccc(S(=O)(=O)N(C)C[C@@H]2Oc3cc(C#Cc4ccncc4)ccc3S(=O)(=O)N([C@H](C)CO)C[C@H]2C)cc1	7	nt	-1	nt	?	-49	-23
O=C(OCc1cccc(Cl)c1)c1cc(S(=O)(=O)N2CCCCC2)ccc1N1CCOCC1	-42	nt	-1	-1	-4	nt	nt
N#Cc1cc(Oc2cccc3cccnc23)c(-n2nnc3ccccc32)cc1C#N	30	nt	5	-2	-139	-37	-50
CCN(CC(=O)NCc1ccc(Cl)cc1)C(=O)CSCC(=O)Nc1ccc(C)cc1	-23	-2	-1	nt	-83	-24	-10
Oc1c(CN2CCOCC2)cc(COCc2ccccc2)c2cccnc12	-11	22	nt	0	16	nt	nt
COc1cc(NC(=O)CSc2nc3[nH]ncc3c(=O)n2-c2ccccc2C)cc(OC)c1OC	15	9	-7	-2	nt	nt	nt
Cc1ccc2c(c1)[C@@H]1CN(C)CC[C@@H]1N2S(=O)(=O)c1ccc([N+](=O)[O-])cc1	-11	nt	9	6	-14	nt	nt
Cc1ccccc1-n1nnnc1Sc1nnnn1-c1ccccc1	nt	nt	nt	0	?	-38	-44
CC(=O)Nc1ccccc1C(=O)C(=O)Nc1cccc(Br)c1	-11	-14	2	-1	nt	nt	nt
COc1ccc(/C=N/N(C(C)=O)c2nc(-c3ccc(C)cc3)cs2)cc1	146*	-33	nt	-8	7	nt	nt
Cc1ccc(S(=O)(=O)N(C)C[C@@H]2Oc3cc(C#Cc4ccncc4)ccc3S(=O)(=O)N([C@@H](C)CO)C[C@H]2C)cc1	nt	nt	2	nt	60*	-25	-23
COc1ccccc1/C=C(/C(=O)OCC(=O)Nc1ccccc1C)c1ccccc1	-8	-5	3	-4	nt	nt	nt
O=C(CSc1nnc(-c2ccco2)n1-c1ccccc1)N1CCOCC1	1	-17	nt	4	4	nt	nt
Cc1ccc(Cn2ncc(Cl)c(Cl)c2=O)cc1	39	9	3	-1	-112	-35	12
Cn1c(=O)oc2cc(S(=O)(=O)NCc3ccc(C(=O)O)cc3)ccc21	-28	2	?	-4	9	nt	nt
O=C(Cc1cccs1)NNC(=O)c1ccccc1Cl	15	nt	-3	4	nt	nt	nt
CCN(CC)Cc1c(O)c(Cl)cc2c(C)c(C)c(=O)oc12	nt	-15	nt	0	19	nt	nt
CCN1CCN(Cc2ccc(NC(=O)c3ccc(C)c(NC(=O)c4c[nH]c5cc(C(F)(F)F)ccc5c4=O)c3)cc2C(F)(F)F)CC1	2	106*!	2	nt	78*!	-30	-25
Cc1ccccc1NC(=S)N1CCN(C(=O)c2ccco2)CC1	6	11	0	-2	nt	nt	nt
COc1ccccc1C#Cc1ccc([C@H]2[C@H](C#N)N(C(=O)C3CCCC3)[C@H]2CO)cc1	-14	74*[16.7 µM]	-1	nt	65*	-33	3
COc1ccc(CN(C)C[C@@H]2Oc3ccc(NS(=O)(=O)c4ccccc4)cc3C(=O)N([C@@H](C)CO)C[C@H]2C)cc1	-4	nt	-1	nt	6	nt	nt
OC(c1cc(C(F)(F)F)nc2c(C(F)(F)F)cccc12)C1CCCCN1 (centres undefined)	nt	-7	8	nt	-78	-27	-11
COCCSc1ccccc1C(=O)Nc1cc(C)on1	5	nt	-7	-1	?	-23	3
COC(=O)[C@H](Cc1ccccc1)NC(=O)Cn1cnc(C(=O)Nc2ccc(C)c(C)c2)n1	1	69*	-2	nt	-1	nt	nt
